GALR2 antag – antagonists of human galanin receptor 2 (GALR2). O43603. GALR2-expressing cells, antagonist mode. inhibition, % at 4 µM. 140,000 compounds, 0.39% hits. AID 828; in the data active = inhibition above about 27%;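 note: cells stimulated with galanin 1-16 at roughly its EC80; 0% = agonist challenge control and 100% = basal control without agonist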
GALR2 ag – activates the human galanin receptor 2; activation, % (test concentration not listed); 140,000 compounds, 0.48% hits; AID 803; GALR2-expressing cells, agonist activation read-out; O43603; in the data active = activation above about 5%, passing the limit was not always enough;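 note: 0% = vehicle buffer wells and 100% = reference agonist at full effect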
S1P2 ag – S1P2 (human) receptor agonism; AID 729; S1P2-expressing cell line, agonist reporter read-out; 97,000 compounds, 0.46% hits; activation, % at 4.5 µM; O95136; in the data active = activation above about 16%;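 note: 0% = vehicle low control and 100% = maximal reference agonist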
Target sequence (O95136 whole entry, looked up): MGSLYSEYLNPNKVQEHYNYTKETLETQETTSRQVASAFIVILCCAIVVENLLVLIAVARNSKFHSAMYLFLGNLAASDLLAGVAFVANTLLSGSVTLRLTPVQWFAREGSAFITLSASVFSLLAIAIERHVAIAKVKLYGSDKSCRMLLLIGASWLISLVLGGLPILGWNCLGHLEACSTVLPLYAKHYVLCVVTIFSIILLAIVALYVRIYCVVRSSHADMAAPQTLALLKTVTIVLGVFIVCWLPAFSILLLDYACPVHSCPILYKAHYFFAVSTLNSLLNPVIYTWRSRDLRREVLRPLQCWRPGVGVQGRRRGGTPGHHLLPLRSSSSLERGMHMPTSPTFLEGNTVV
S1P2 blocker – S1P2 (human) receptor antagonism; O95136; cell-based S1P2 antagonist assay, inhibition at 5 uM; inhibition, % at 5 µM; 97,000 compounds, 0.21% hits; AID 736; in the data active = inhibition above about 45%;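 note: CRE beta-lactamase reporter cells expressing human S1P2 stimulated with S1P; 0% = agonist at EC80 alone and 100% = agonist plus reference antagonist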
GALR2 ag confirm – GALR2 (human) agonism confirmed | shares compounds with GALR2 ag | GALR2-expressing cells, agonist activation | activation, % at 5.6 µM | 460 compounds, 10% hits | AID 864; in the data active = activation above about 8.4%;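 note: 0% = buffer-only vehicle wells and 100% = full reference agonist response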
BLA activ ctr – activates beta-lactamase reporter in GALR2 agonist counterscreen | activation, % at 5.6 µM | 460 compounds, 10% hits | shares compounds with GALR2 ag | CHO NFAT-bla reporter, beta-lactamase FRET activation;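 active = activation above the screen-wide mean activation plus 3 SD, cut at about 8% in these data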;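 note: 0% = DMSO with PBS wells and 100% = thapsigargin positive control wells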
An asterisk follows results filed as active. Only some compounds are listed: those with a hit (about 1.2% of all), similar ones and a draw of the others.

COc1ccc(NC(=O)C2=C(C)C(=O)OC23CCC(C)CC3)cc1Cl (centres undefined) was read as GALR2 antag -23.9, GALR2 ag 84.4*, S1P2 ag -1.5, S1P2 blocker -8.3, GALR2 ag confirm -0.7 and BLA activ ctr -1.5.
Cc1ccc(-c2csc3ncnc(SCC(=O)Nc4nnc(C)s4)c23)cc1 was read as GALR2 antag -1.9, GALR2 ag -2.1, S1P2 ag -4.9 and S1P2 blocker 2.9.
Screening O=C(CCCc1ccccc1)NCc1ccc(F)cc1 returned GALR2 antag 1.7 and GALR2 ag 0.2.
Screening O=C1CC(c2ccc(S(=O)(=O)NCc3ccncc3)cc2)CN1 (centres undefined) returned GALR2 antag 6.5, GALR2 ag -2.8, S1P2 ag 0.5 and S1P2 blocker 13.6.
`CCN(CC)c1ccc2cc(-c3nc4ccccc4n3C)c(=O)oc2c1` gave GALR2 antag 43.1*, GALR2 ag 10.1, S1P2 ag 3.0, S1P2 blocker 68.5*, GALR2 ag confirm 3.5 and BLA activ ctr 4.5.
Cc1cc(C)nc(SC2=CS(=O)(=O)c3ccccc32)n1 was read as GALR2 antag 7.0, GALR2 ag -2.3, S1P2 ag -6.8 and S1P2 blocker -12.3.
For COc1ccc(-c2noc(CCC(=O)NC3CCCCC3)n2)cc1OC the results were GALR2 antag 4.5, GALR2 ag -3.2, S1P2 ag 2.2 and S1P2 blocker -2.1.
`CC(=O)CC(c1ccc([N+](=O)[O-])cc1)c1c(O)c2ccccc2oc1=O` (centres undefined) gave GALR2 antag -9.4, GALR2 ag -2.3, S1P2 ag -3.2 and S1P2 blocker 0.3.
`O=C1NC(c2ccco2)Nc2sc3c(c21)CCN(Cc1ccccc1)C3` (centres undefined) gave GALR2 antag -8.2, GALR2 ag 15.8*, S1P2 ag 8.9, S1P2 blocker -10.1, GALR2 ag confirm -0.4 and BLA activ ctr 0.6.
For O=c1cc(CSc2nc(NCc3ccccc3)c3ccccc3n2)nc2ccc(Cl)cn12 the results were GALR2 antag -15.7 and GALR2 ag -1.3.
CC(C)Cn1c(N)c(C(=O)NCC2CCCO2)c2nc3ccccc3nc21 (centres undefined) was read as GALR2 antag -0.1, GALR2 ag 12.0*, S1P2 ag 13.9, S1P2 blocker -31.5, GALR2 ag confirm 1.8 and BLA activ ctr 3.2.
For COc1ccc(OC)c(NC(=O)c2ccc3c(=O)n(CCc4ccccc4)c(=S)[nH]c3c2)c1 the results were GALR2 antag -0.5 and GALR2 ag -1.3.
Screening COc1ccc(C2CC3(CC(C)(C)NC(SC)=N3)Oc3cc(O)cc(C)c32)cc1 (centres undefined) returned GALR2 antag -34.3, GALR2 ag 19.0*, GALR2 ag confirm 25.4* and BLA activ ctr 84.5*.
Screening COc1ccc(OC)c(-n2c(N)c(C(=O)NCC3CCCO3)c3nc4ccccc4nc32)c1 (centres undefined) returned GALR2 antag 9.1, GALR2 ag 3.8, S1P2 ag 2.1 and S1P2 blocker -12.2.
For COc1cc(/C=N/NC(=O)c2ccc(COc3cc(C)ccc3C(C)C)cc2)cc(OC)c1O the results were GALR2 antag 0.1, GALR2 ag 8.4*, GALR2 ag confirm 7.6 and BLA activ ctr -1.2.
Screening CC(=O)NC1=C(N(C)C2CCS(=O)(=O)C2)C(=O)c2ccccc2C1=O (centres undefined) returned GALR2 antag 0.0, GALR2 ag 35.5*, GALR2 ag confirm -1.1 and BLA activ ctr -1.6.
Cc1cccc(C(=O)N=c2c(C#N)cc3c(=O)n4cccc(C)c4nc3n2Cc2ccco2)c1 was read as GALR2 antag -8.2, GALR2 ag 8.2, S1P2 ag 3.4, S1P2 blocker 6.3, GALR2 ag confirm 5.0 and BLA activ ctr 8.3*.
`CCOC(=O)c1c(-c2ccccc2)csc1NC(=O)c1cc2ccccc2oc1=O` gave GALR2 antag 4.1 and GALR2 ag -3.0.
`CCOC(=O)/C(=N\Nc1ccc(Cl)cc1)c1csc(Nc2ccccc2)n1` gave GALR2 antag -4.3, GALR2 ag -0.5, S1P2 ag -0.1 and S1P2 blocker -19.9.
O=S(=O)(Nc1ccc2c(c1)OCO2)c1ccccc1 was read as GALR2 antag 0.9, GALR2 ag 34.0*, S1P2 ag -5.4, S1P2 blocker 7.5, GALR2 ag confirm -0.2 and BLA activ ctr -0.5.
CC(=O)Nc1cc(C)c(S(C)(=O)=O)c(C)c1 was read as GALR2 antag -1.0 and GALR2 ag -0.7.
For Cc1c(/C=N/n2cnnc2)c2ccccc2n1C the results were GALR2 antag 1.7, GALR2 ag 11.9*, S1P2 ag -2.9, S1P2 blocker 13.3, GALR2 ag confirm -1.2 and BLA activ ctr -2.4.
For COc1ccccc1OCCOc1ccc(/C=C2/C(=N)N3OC(C)=CC3=NC2=O)cc1OC the results were GALR2 antag 0.2, GALR2 ag -2.5, S1P2 ag -4.1 and S1P2 blocker -6.9.
Screening Cc1ccc(N2CCN(CC(=O)Nc3c(C(=O)C4CC4)oc4ccccc34)CC2)cc1 returned GALR2 antag 0.6, GALR2 ag -2.3, S1P2 ag -3.9 and S1P2 blocker 8.2.
`N#C/C(=C\c1c(N2CCCCCC2)nc2ccccn2c1=O)C(=O)NC1CCS(=O)(=O)C1` (centres undefined) gave GALR2 antag -19.8, GALR2 ag 8.9*, GALR2 ag confirm -0.2 and BLA activ ctr -0.4.
Screening CC[C@H](C)NC(=O)c1ccc(Cn2c(=S)[nH]c3c([nH]c4ccc(OC)cc43)c2=O)cc1 returned GALR2 antag -0.5 and GALR2 ag 3.2.
COc1cc(-c2noc(CCCC(=O)NC3CCCCC3)n2)cc(OC)c1OC was read as GALR2 antag -5.1, GALR2 ag 25.9*, S1P2 ag -5.7, S1P2 blocker -3.1, GALR2 ag confirm -0.5 and BLA activ ctr -0.6.
Screening COc1ccc(-c2nnc3n2N=C(C)CS3)cc1OC returned GALR2 antag 3.6, GALR2 ag -2.5, S1P2 ag -7.1 and S1P2 blocker 5.9.
Screening CC(NC(=O)Nc1ccc(Cl)c(Cl)c1)C(c1ccccc1)N1CCOCC1 (centres undefined) returned GALR2 antag -17.7, GALR2 ag 8.7*, GALR2 ag confirm 6.4 and BLA activ ctr 25.1*.
Screening CCN(CC(=O)Nc1cccc(OC)c1)c1ncnc2sc(C)c(C)c12 returned GALR2 antag -1.2 and GALR2 ag -1.9.
For O=C(CN1CCCCC1)Nc1cc(Cl)ccc1Cl the results were GALR2 antag 1.4, GALR2 ag 180.2*, S1P2 ag -6.6, S1P2 blocker -24.8, GALR2 ag confirm -0.5 and BLA activ ctr -0.1.
`Cc1cc(C)c2c(N)c(C(=O)NCC3CCCCC3)sc2n1` gave GALR2 antag 3.0, GALR2 ag 27.8*, S1P2 ag -3.7, S1P2 blocker -20.8, GALR2 ag confirm -0.2 and BLA activ ctr -0.5.
